The results in this text go back to PubChem BioAssay AID504690 (Sanford-Burnham Center for Chemical Genomics, 2011).

The whole screen tested about 350,000 compounds, of which about 2,700 (0.77%) were called active. The sample holds actives, similar compounds and a random draw of the others, so the mix is not that of the screen. Unmarked numbers belong to inactive results.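 The calls were made as follows: active = inhibition reaching at least a set limit at 20 µM in the primary screen (cut at about 59% in these data); inactive = the rest.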

For this assay, the system named is glucose-6-phosphate dehydrogenase-6-phosphogluconolactonase (Plasmodium falciparum 3D7). Briefly: PfG6PD enzyme inhibitors, primary screen, biochemical, fluorescence intensity, uHTS (AID 504690).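 Also: 0% = DMSO wells with substrate and 100% = DMSO wells lacking glucose-6-phosphate.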 The following applies: PfGluPho enzyme, NADPH resazurin-diaphorase fluorescence; at 20 µM; hits give high values. (In general: Alamar Blue is a resazurin reagent that responds to reducing activity.)
For the molecule `Cc1c(-c2ccccc2)n[nH]c1C(=O)N=Nc1c(O)[nH]c2ccccc12`, the inhibition – broadly, the drop in the measured response relative to a control, in per cent – is 88.8% (active).

Turning to `COc1ccc(C(C)NC(=O)C2CCCC2)cc1` (configuration not stated), the inhibition is -12.4%.

For `S=c1[nH]nc(-c2cc(-c3ccsc3)n[nH]2)n1-c1ccccc1`, the inhibition is 63% (active).

On to `CCC(C)C(=O)Nc1cc([N+](=O)[O-])ccc1Cl` (configuration not stated), for which the inhibition is -12.1%.

For `O=c1[nH]c2ccccc2s1`, the inhibition is 5.6%.

Turning to `S=c1[nH]nc(-c2cc(-c3ccccc3)n[nH]2)n1/N=C/c1c2ccccc2cc2ccccc12`, the inhibition is 59.1% (active).

For the molecule `COc1cccc(C(=O)Nc2nnc(S(=O)(=O)N3CCCCC3)s2)c1`, the inhibition was 112% (active).

As to `CCOC(=O)c1cc(-c2sc(NC(=O)c3ccccc3)nc2C)n(CCO)n1`, the inhibition was 5.2%.

In the case of `Cc1ccc(S(=O)(=O)N2CCCCC2)cc1NC(=O)[C@@H]1CCCN1C(=O)c1cccs1`, the inhibition was -10%.

Take `OCC[C@H]1C[C@H](O)[C@@H](O)[C@]2(Cc3ccccc3CO2)O1`: the inhibition was 0.59%.

For the molecule `COc1ccc(S(=O)(=O)NCc2cccnc2)cc1NC(=O)c1ccc(C)cc1`, the inhibition is -3.1%.

For `Cc1ccccc1OCC(=O)Nc1nnc(S(=O)(=O)N2CCCC2)s1`, the inhibition was -10.3%.

As for `Cc1ccc(Cl)cc1NC(=O)CN1CCN(S(=O)(=O)N2CCOCC2)CC1`, the inhibition was -17%.

Take `Cc1ccc(S(=O)(=O)N2C[C@@H](C)[C@]3(C2)[C@H](O)[C@H](OC(=O)NCc2ccccc2)C[C@H]2C(=O)N(c4ccccc4)C(=O)[C@H]23)cc1`: the inhibition was 24.5%.

On to `CCOc1[nH]n(-c2ccc(Cl)cc2)c(=O)c1C=Nc1ccc(O)cc1`, for which the inhibition was -1.23%.

In the case of `CC1CCC(NS(=O)(=O)c2ccc3c(c2)n(C)c(=O)c(=O)n3C)CC1` (configuration not stated), the inhibition was -1.38%.

In the case of `COc1ccc(NC(=O)COC(=O)C2COc3ccccc3O2)cc1` (configuration not stated), the inhibition was -2.2%.

As to `O=c1c2ccccc2nnn1CSc1nc2sc3c(c2c(=O)n1CC1CCCO1)CCC3` (configuration not stated), the inhibition is 13.2%.

With `Cc1ccc(Cc2c(-c3ccccc3)nc3ccc(Cl)cn23)cc1`, the inhibition was 37.4%.

For the molecule `COc1ccc(-n2c(C)cc(C(=O)CSc3nnc(-c4cccs4)o3)c2C)cc1`, the inhibition is 83.3% (active).

Turning to `COC(C[C@@H](O)C[C@@H](O)[C@H](C)OCc1ccccc1)OC`, the inhibition was 10.8%.

For the molecule `CCOC(=O)Cn1nnnc1C`, the inhibition is -8.58%.

Consider `CC(C)C(=O)Nc1ccc2c3c(cccc13)CC2`, for which the inhibition is -13.6%.

`O=C(CSc1nc(Nc2ccccc2)nc(N2CCOCC2)n1)Nc1cc(Cl)ccc1O`: the inhibition was 21.3%.

Consider `CCOc1ccccc1Nc1ccc(C(=O)O)cc1[N+](=O)[O-]`, for which the inhibition is -28.7%.

Regarding `CC[C@@H](C)[C@@H]1CN([C@@H](C)CN2CCC[C@H]2CN2C(N)=NC[C@H]2C(C)C)C(=N)N1CCc1ccc(Cl)c(Cl)c1`, the inhibition is -10.9%.

For `CCOc1c2ccc(C(=O)NCc3ccc(OC(F)(F)F)cc3)cc2nn1C`, the inhibition was 1.65%.
